Measurements taken from PubChem BioAssay AID1672 (Johns Hopkins Ion Channel Center, 2009).
Hit rate of the full screen: of about 310,000 compounds, about 2,600 (0.84%) were called active.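 The calls were made as follows: active = fluorescence ratio B-score at or below minus 3 SD of library scores, with starting-brightness B-score within 2 SD (cut at about -4.2 in these data); inactive = the rest.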 The sample as a whole holds a higher share of actives than the screen did.

Each molecule was assayed against Inward rectifier potassium channel 2 (Mus musculus) (UniProt P35561) (assay: blocks the mouse Kir2.1 inward-rectifier potassium channel (AID 1672;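 also: channel flux triggered by added potassium and thallium sulfate stimulus; B-score of peak minus minimum fluorescence over baseline after thallium stimulus; more negative B-score means stronger Kir2.1 block with less thallium influx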)). Conditions: HEK293-Kir2.1, FluxOR thallium flux fluorescence; at 10 µM; active compounds read low.
Inward rectifier potassium channel 2 (Mus musculus), sequence (P35561 whole entry, looked up): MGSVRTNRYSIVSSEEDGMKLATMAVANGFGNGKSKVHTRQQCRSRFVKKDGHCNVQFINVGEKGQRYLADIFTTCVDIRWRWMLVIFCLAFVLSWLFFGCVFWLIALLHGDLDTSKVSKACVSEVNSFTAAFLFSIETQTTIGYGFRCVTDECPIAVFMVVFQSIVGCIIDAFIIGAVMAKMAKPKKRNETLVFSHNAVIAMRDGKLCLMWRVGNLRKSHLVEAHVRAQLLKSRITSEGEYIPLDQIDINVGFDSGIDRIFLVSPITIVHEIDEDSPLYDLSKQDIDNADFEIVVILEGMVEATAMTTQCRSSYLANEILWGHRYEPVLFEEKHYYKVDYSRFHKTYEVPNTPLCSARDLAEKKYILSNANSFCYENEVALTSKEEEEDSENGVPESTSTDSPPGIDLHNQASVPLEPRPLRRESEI

B-score, inactive:
Cc1ccc(-c2cc(=O)[nH]c(NCc3ccccc3)n2)cc1 -1.96
Cc1ccccc1NC(=O)NCC1CCN(Cc2cccc(Cl)c2)CC1 -0.23
CCc1ccc(C(=O)NNC(=O)C2CCN(c3ncnc4sc(C)c(C)c34)CC2)cc1 -1.35
COc1ccc(-c2nnc(SCC(=O)Nc3cccnc3Cl)n2C)cc1 -1.29
COc1ccc(CC(=O)NC(C)CCc2ccccc2)cc1 (stereo not given) -1.96
Cc1ccn2c(=O)nc(SCC(=O)NCc3ccc(F)cc3)nc2c1 -1.27
CCCOc1ccc(C2c3c(oc4cc(C)c(C)cc4c3=O)C(=O)N2CCCN2CCOCC2)cc1 (stereo not given) 0.6
Cc1nnc(SCC(=O)NCCOc2ccc(Cl)cc2)n1-c1ccccc1 -0.16
COc1cccc(CNCc2ccc3c(c2)OCO3)c1 0.44
CC(=O)Nc1cccc(C(=O)OCC(=O)Nc2nnc(-c3ccccc3)o2)c1 -2.17
COc1ccccc1CNS(=O)(=O)c1ccc2c(c1)NC(=O)CS2 -3.14
Cc1nn(C)cc1C(=O)c1ccccc1 0.22
O=C(CSc1nc(=O)n2ccccc2n1)Nc1ccc2c(c1)OCCO2 0.08
COc1ccnc2c1c(=O)n(Cc1cccc(F)c1)c(=O)n2C 0.78
COc1ccc(C(CNCC(=O)Nc2ccccc2F)N(C)C)cc1 (stereo not given) -0.53
O=S(=O)(Nc1cccc(-c2ccc(N3CCOCC3)nn2)c1)c1ccc(Cl)c(Cl)c1 0.82
CC(=O)c1ccc(S(=O)(=O)NC2CC(=O)N(c3ccc4c(c3)OCCO4)C2)cc1 (stereo not given) 2.09
CCN(CC)C(=O)CC(c1ccc2c(c1)OCO2)c1c(OC)cc(OC)c2c(-c3ccccc3)cc(=O)oc12 (stereo not given) 1.58
O=C(NCCc1c[nH]c2ccccc12)c1cccc(Br)c1 -0.14
O=C(Nc1ccc(N2CCCCC2)cc1)c1cc(S(=O)(=O)N2CCOCC2)ccc1F 0.53
Cc1ccc2[nH]cc(CCNC(=O)C3CCCCC3)c2c1 0.62
C=CCn1c(=O)c2ccccc2n2c(SCC(=O)N3CCCc4ccccc43)nnc12 0.08
CC(C)Nc1nnc(SC(C)C(=O)N(C)C2CCCCC2)s1 (stereo not given) 1.34
CC(=O)Nc1cccc(C(=O)OCC(=O)NCc2cc(C)c(O)c(C)c2)c1 -1.5
Cc1ccc(NC(=O)c2cnc(SCC(=O)NCC3CCCO3)n(C)c2=O)cc1 (stereo not given) 0.42
C=CCc1cc(C)ccc1OCCCn1ccnc1 0.46
CC(Oc1ccc(Br)cc1)C(=O)NCC(c1ccco1)N1CCCCC1 (stereo not given) -1.52
CN(Cc1nc2ccccc2s1)C(=O)c1ccc(F)cc1 1.03
CSc1nc2ccccc2c(=O)n1Cc1ccc(F)cc1 -0.15
CN(Cc1ccccc1F)C(=O)C(Cc1ccccc1)NC(=O)c1ccccc1 (stereo not given) -1.09
CCCCN(C(=O)c1ccc(C)o1)c1c(N)n(CCCC)c(=O)[nH]c1=O 1.81
Cc1ccc(S(=O)(=O)NC(C)C(=O)NCc2ccc(Cl)cc2)cc1 (stereo not given) 1.6
O=C(CSc1nnc(-c2ccco2)n1Cc1ccccc1)NC(=O)NCc1ccco1 -1.04
CC(=O)c1sc(N)nc1C 0.05
CC1CN(C(=O)CCC(=O)NC2CCN(Cc3ccccc3)CC2)c2ccccc2O1 (stereo not given) 2.27
CCOc1ccc(NC(=O)CN(C)C(=O)COc2cccc(CC)c2)cc1OCC -1.11
CC1CCc2[nH]c3ccc(C(=O)N(C)CC(=O)Nc4cccc(F)c4)cc3c2C1 (stereo not given) -0.84
CN(N)c1nc(N2CCCC2)nc(N2CCCC2)n1 0.28
COc1cc(NC(=O)c2cccnc2SC)cc(OC)c1 -1.22
COc1ccc(CCNC(=S)N2CCN(S(=O)(=O)c3ccc(F)cc3)CC2)cc1 0.06
Cc1ccc(-c2nn(-c3ccc(F)cc3)cc2C(=O)NCC(c2cccs2)N2CCOCC2)cc1 (stereo not given) 1.38
Cc1ccc2nc(N3CCN(C(=O)c4ccco4)CC3)sc2c1 -0.26
CC1CN(C(=O)CCC(=O)NCc2cccnc2)c2ccccc2O1 (stereo not given) -0.67
O=C(CCNC(=O)Cn1ccc2ccccc2c1=O)NCCC1=CCCCC1 -0.38
CCCOc1ccc(C(=O)CCC(=O)OC(C)C(=O)Nc2ccc(NC(C)=O)cc2)cc1 (stereo not given) 0.42
O=Cc1ccc(Oc2cccc(C(F)(F)F)c2)nc1 0.35
Cc1c(C)n2c(SCC(=O)NC3CCCC3)nnc2[nH]c1=O 0.79
Cc1ccn2c(=O)nc(SCC(=O)NCc3ccc4c(c3)OCO4)nc2c1 -1.61
COc1ccc(CCNc2cc(N3CCN(C(=O)c4ccccc4OC)CC3)ccc2[N+](=O)[O-])cc1OC -0.2
Cc1ccc(C(=O)C(C)OC(=O)Cc2n[nH]c(=O)c3ccccc23)cc1C (stereo not given) -0.94

B-score, active:
OCCNc1nc2ccccc2n1-c1ncnc2sc3c(c12)CCC3 -8.97
CN(Cc1ccccc1)CC(O)COc1ccc(CNCc2cc3ccccc3s2)cc1 (stereo not given) -11.4
CC1(C)NC(=O)N(CCOc2cccc(Oc3ccccc3)c2)C1=O -4.68
COc1ccc(CCNCc2c(-c3ccccc3)n(C)c3ccccc23)cc1 -10.9
CC1CC(=S)Nc2ccccc2N1Cc1ccccc1 (stereo not given) -4.8
COc1ccc(C(O)(C2CCCCC2)C(CN2CCCC2)c2ccccc2)cc1 (stereo not given) -6.33
COc1cccc(CN(C)CC2CCCN(CCc3ccc(Cl)cc3)C2)c1OC (stereo not given) -8.2
COc1ccccc1-c1n[nH]c2c1[C@H](C)CC[C@H]2C(C)C -5.83
C/C=C(/C)C(=O)OC1Cc2c(ccc3ccc(=O)oc23)OC1(C)C (stereo not given) -6.49
COc1cc(CNCc2ccc(OC)c3ccccc23)cc(OC)c1OC -6.99
CC1CCCN(CCOCCOc2ccccc2-c2ccccc2)C1 (stereo not given) -6.74
NC(N)=Nc1nc(-c2ccccc2)c2cc(Cl)ccc2n1 -10
N=c1c2c(-c3ccccc3)c(-c3ccccc3)n(Cc3ccccc3)c2ncn1CCCO -6.86
CCN(CC(=O)Nc1cc(Cl)ccc1C)C(=O)CSCc1ccc(C)cc1 -4.45
N=c1n(CCc2ccccc2)c2ccccc2n1Cc1ccccc1F -8.75
